Drawing on PubChem BioAssay (EPA / NIEHS), this text covers outcome and AC50 for 31 molecules.

“And” between values parts separate entries of the source, which are not always exact repeats. Identical values can stand only once. Records with an inconclusive call do not appear. More than one record can exist for a structure, and the calls need not agree. The source made the active and inactive calls. Rule for the calls: active = hit-call score of the fitted dose curve at least 0.9, where 1 is the maximum; inconclusive = response in the unintended direction; inactive = score below 0.9.

As usually defined, the AC50 is the concentration giving half of the maximal activity seen.

Assay [1] can be described thus: ATG_XTT_Cytotoxicity: Cytotoxicity Assessment in the Attagene TRANS-FACTORIAL HepG2 Assay (AID 2283584).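 For AC50: cells exposed to compound for 24 h before reading; active means loss of viability signal versus DMSO baseline.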 In short, it runs like this:
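Viability endpoint from XTT after 24 h chemical exposure of reporter-transfected human HepG2 liver cells; signal loss fitted relative to DMSO negative control.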

Assay [2] is described as follows: TOX21_p53_BLA_p2_viability: Viability Assessment in the Tox21 HCT-116 p53 Agonism Beta-lactamase Assay, Phase 2 (AID 2283591).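 Note: compound exposure lasted 16 h at 37 °C; actives lower the ATP signal meaning cytotoxicity.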 In a few lines: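 HCT-116 p53-bla cells (4000/well) rested 5 h at 37C, then received compounds in DMSO (217-fold dilution) for 16 h at 37C, 5% CO2. After the CCF4 read, CellTiter-Glo was added; ATP luminescence was read after 30 min at room temperature.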

In assay [3] the target is Cellular tumor antigen p53 (Homo sapiens) (UniProt P04637). Put plainly: TOX21_p53_BLA_p2_ratio: Tox21 HCT-116 p53 Agonism Beta-lactamase Assay, Ratio, Phase 2 (AID 2283592). In short, it runs like this: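 Read-out is the blue/green (460/530 nm, 405 nm excitation) ratio after 2 h CCF4-AM loading, fitted as gain versus DMSO. Compounds, pinned at 217-fold dilution from DMSO stocks, stayed 16 h on HCT-116 beta-lactamase reporter cells seeded 5 h earlier.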

The nature of assay [4]: TOX21_p53_BLA_p3_viability: Viability Assessment in the Tox21 HCT-116 p53 Agonism Beta-lactamase Assay, Phase 3 (AID 2283593).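 Note: cells exposed to compound for 16 h before reading.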 In short, it runs like this: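 HCT-116 cells (4000/well) rested 5 h at 37C, then got DMSO compounds by pin tool (217-fold dilution) for 16 h at 37C, 5% CO2. After the bla read, CellTiter-Glo was added and luminescence read at 30 min, room temperature.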

In assay [5] the target is Cellular tumor antigen p53 (Homo sapiens) (UniProt P04637). In words: TOX21_p53_BLA_p3_ratio: Tox21 HCT-116 p53 Agonism Beta-lactamase Assay, Ratio, Phase 3 (AID 2283596). In short, it runs like this:
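Cells were seeded at 4000/well, rested 5 h at 37C, then dosed with DMSO compound solutions (217-fold dilution) for 16 h. CCF4-AM substrate was loaded for 2 h at room temperature, and the 460/530 nm emission ratio was fitted for gain of signal versus DMSO.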

For assay [6] the target is unchanged. Put plainly: TOX21_p53_BLA_p5_ratio: Tox21 HCT-116 p53 Agonism Beta-lactamase Assay, Ratio, Phase 5 (AID 2283599). In a few lines:
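HCT-116 cells carrying a p53-inducible beta-lactamase reporter were seeded at 4000 cells/well and dosed after 5 h with compound in DMSO (217-fold dilution). After 16 h at 37C, CCF4-AM substrate was added for 2 h, and the 460/530 nm emission ratio was scored as gain-of-signal versus DMSO.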

Assay [7] in a line: TOX21_p53_BLA_p5_viability: Viability Assessment in the Tox21 HCT-116 p53 Agonism Beta-lactamase Assay, Phase 5 (AID 2283600). In short, it runs like this: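 Viability came from CellTiter-Glo ATP luminescence, read after 30 min at room temperature. Before this, HCT-116 p53-bla cells (4000/well) had 16 hours of compound exposure at 37C, with DMSO stocks diluted 217-fold on transfer.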

Assay [8] has as its target Cellular tumor antigen p53 (Homo sapiens) (UniProt P04637). In words: TOX21_p53_BLA_p4_ratio: Tox21 HCT-116 p53 Agonism Beta-lactamase Assay, Ratio, Phase 4 (AID 2283601). In short, it runs like this:
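HCT116 cells carrying an inducible beta-lactamase reporter were plated at 4000 cells/well, rested 5 h, then exposed to compounds in DMSO (217-fold dilution) for 16 h at 37C. CCF4-AM substrate was loaded 2 h at room temperature; 460/530 nm emission ratio scored gain-of-signal versus DMSO.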

Assay [9] can be described thus: TOX21_p53_BLA_p4_viability: Viability Assessment in the Tox21 HCT-116 p53 Agonism Beta-lactamase Assay, Phase 4 (AID 2283597).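 Note: hits lower the luminescence signal meaning cytotoxicity.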 In a few lines: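 Cytotoxicity as reduced cellular ATP (CellTiter-Glo luminescence, 30 min room temperature), measured in the same wells following the CCF4 FRET p53 reading. Human HCT-116 cells received compounds in DMSO (217-fold dilution) for 16 h.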

Cellular tumor antigen p53 (Homo sapiens), sequence (P04637 whole entry, looked up): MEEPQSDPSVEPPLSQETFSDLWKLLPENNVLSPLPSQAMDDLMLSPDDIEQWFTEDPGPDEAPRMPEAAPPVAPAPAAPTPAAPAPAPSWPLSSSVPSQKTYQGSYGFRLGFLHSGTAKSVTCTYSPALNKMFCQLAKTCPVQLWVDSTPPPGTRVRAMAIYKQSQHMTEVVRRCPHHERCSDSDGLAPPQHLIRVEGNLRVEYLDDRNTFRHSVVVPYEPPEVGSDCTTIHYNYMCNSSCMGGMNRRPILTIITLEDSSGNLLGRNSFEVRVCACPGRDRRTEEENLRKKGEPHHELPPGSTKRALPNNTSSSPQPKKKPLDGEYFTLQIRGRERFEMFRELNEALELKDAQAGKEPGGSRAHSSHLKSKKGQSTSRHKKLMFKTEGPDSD

As to `CCn1cc(C(=O)O)c(=O)c2ccc(C)nc21`, the result in assay [1] was inactive.

For the molecule `C1COCO1`, the call in assay [1] was inactive.

For `N#CCCNCCC#N`, the result in assay [1] was inactive.

With `CCC(C)(C)c1cc(O)c(C(C)(C)CC)cc1O`, the molecule was called inactive in assay [1], in assay [2], in assay [3], in [4], in assay [5] and in assay [6]. Moreover, the molecule was called inactive in [7] and in assay [8].

With `COc1ccccc1O`, the result in [1], in assay [2], in assay [3], in assay [4], in assay [5] and in assay [9] was inactive. Further, the outcome in assay [6], in assay [7] and in assay [8] was inactive.

Take `CC(=N[Si](C)(C)C)O[Si](C)(C)C`: the molecule was classed as inactive in assay [1].

Turning to `C=C1CC/C=C(\C)CC[C@@H]2[C@@H]1CC2(C)C`, the result in assay [1], in assay [2], in assay [3], in [4], in [9] and in [6] was inactive. Besides, in [8], the outcome was inactive.

Turning to `CC(=O)CCC(=O)O`, in assay [1], the molecule was classed as inactive.

Regarding `CC(CCO)CC(C)(C)C` (stereo unspecified), the call in assay [1], in [2], in [3], in [5], in [9] and in assay [6] was inactive. The molecule was called inactive in assay [7] and in assay [8].

As for `CC(C)(C)c1ccc(S)cc1`, the outcome in [1] and in [2] was inactive.

As to `OCCN1CCOCC1`, the molecule was called inactive in [1].

Consider `CCCC[N+](C)(CCCC)CCCC`, for which the call in [1] was inactive.

In the case of `CCCCCCOC(C)=O`, the molecule was classed as inactive in assay [1], in assay [2], in assay [3], in assay [5], in assay [6] and in assay [7]. Besides, the outcome in assay [8] was inactive. The AC50 in assay [9] was 24.9 µM (active).

On to `O=C(O)c1cc2ccccc2cc1O`, for which the molecule was classed as inactive in [1].

`CC12CCC(C1)C(C)(C)C2O` (stereo unspecified): the call in assay [1], in assay [2], in assay [3], in assay [4], in [5] and in assay [7] was inactive. In [8], the outcome was inactive.

For `CN(C)CCC=C1c2ccccc2CCc2ccccc21`, the AC50 was 157 µM (active) in assay [1], 74.2 µM (active) in assay [2] and 72.1 µM (active) in assay [9]. Moreover, the outcome in [3], in [4], in assay [5], in assay [9] and in assay [8] was inactive.

On to `CCCCCCC(C)O` (stereo unspecified), for which the molecule was called inactive in assay [1], in assay [2], in [3], in assay [4], in assay [5] and in [9]. Besides, the result in assay [6] and in assay [8] was inactive.

As to `CC1(C)[C@H](C=C(Cl)Cl)[C@H]1C(=O)OCc1cccc(Oc2ccccc2)c1`, the molecule was classed as inactive in assay [1].

For the molecule `CC/C=C\C#N`, the molecule was classed as inactive in assay [1], in [2], in [3], in [5], in [9] and in assay [6].

`CCCC1CCOC(C)S1` (stereo unspecified): in [1], the molecule was classed as inactive.

Consider `Cc1cccc(C)c1`, for which, in assay [1], the call was inactive.

For the molecule `COc1ccc(OC)cc1`, the molecule was called inactive in assay [1], in assay [2], in assay [3], in assay [4], in assay [5] and in assay [9]. The result in assay [6], in assay [7] and in [8] was inactive.

Regarding `CCCCOCCOC(=O)c1ccccc1C(=O)OCCOCCCC`, the result in assay [1], in assay [2], in assay [3], in assay [4], in [5] and in [9] was inactive. Also, the result in [8] was inactive.

On to `NC(=O)c1cnccn1`, for which the outcome in assay [1], in assay [2], in assay [3], in assay [4], in assay [5] and in [6] was inactive. Besides, the molecule was called inactive in [7] and in [8].

On to `OCC=Cc1ccccc1`, for which the outcome in [1] was inactive.

On to `CN1CCc2cccc3c2[C@H]1Cc1ccc(O)c(O)c1-3`, for which the molecule was called inactive in assay [1], in assay [2], in [3], in assay [4], in [5] and in assay [9]. Also, the outcome in assay [6], in assay [7] and in assay [8] was inactive. Also, the AC50 in [3] was 56.6 µM (active); in [9], 35.5 µM (active) and 44.9 µM (active); in [6], 86.8 µM (active); in assay [8], 67.3 µM (active).

`c1ccc(OCCOc2ccccc2)cc1`: the outcome in assay [1], in [2], in assay [3], in [5], in assay [9] and in assay [6] was inactive. Moreover, the molecule was classed as inactive in assay [7] and in assay [8].

`CC(=O)OC/C=C(C)/C=C/C=C(C)/C=C/C1=C(C)CCCC1(C)C`: the call in [1], in assay [2], in assay [3], in assay [4], in [9] and in assay [6] was inactive. For the same molecule, the call in assay [7] and in assay [8] was inactive.

In the case of `CCCCCCCCCCCCCC(=O)OCC`, the call in assay [1], in [2], in assay [3], in assay [5], in assay [9] and in assay [6] was inactive. The call in assay [7] was inactive.

As for `CC(C)N(c1ccccc1)C(C)C`, in [1], the outcome was inactive.

Consider `CCC(C)(C)C1CCC(OC)CC1` (stereo unspecified), for which the molecule was called inactive in assay [1], in [2], in [3], in assay [5], in assay [9] and in assay [6]. Also, the result in [8] was inactive.
